Data from the supplement of paper PMC10849652.
About 7,900 targets were measured; listed, in parts, are those with a hit and a random draw of the rest. About 0.6% of all pairs of compound and target were hits. A number with no mark means an inactive call.

Legend:
Test in all cases: log2 fold change, soluble protein after heating vs DMSO (PISA); higher = thermal stabilisation; K562 cells, 10 uM, 30 min; active = over 0.2 and 3.5 SD of the protein, either way, in both replicates (recomputed)
[1] = compound: CC[C@@H]1C(=O)N(C)c2cnc(Nc3ccc(C(=O)NC4CCN(C)CC4)cc3OC)nc2N1C1CCCC1
Outline: (§1)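 K562 cells (2×10^6 cells/mL) were treated with 10 μM compound for 30 min, and aliquots were heated for 3 min over 48°C-58°C. Pooled aliquots were extracted in PBS with 0.5% NP-40 at 4°C, and the supernatant after 21,000xg for 90 min was measured by TMTpro 16plex LC-MS/MS with channel sums equalised. Reported thermal stability, relative to control samples and from duplicates, is a log2 fold change.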

volasertib = compound: CC[C@@H]1C(=O)N(C)c2cnc(Nc3ccc(C(=O)N[C@H]4CC[C@H](N5CCN(CC6CC6)CC5)CC4)cc3OC)nc2N1C(C)C [volasertib]
Outline: as §1

[2] = compound: CC[C@H](C)N1C=C(C2=C(C=C(C=C21)C3=CN=C(C=C3)N4CCNCC4)C(=O)NCC5=C(C=C(NC5=O)C)C)C
Outline: as §1

epoxomicin = compound: CC[C@H](C)[C@@H](C(=O)N[C@@H]([C@@H](C)O)C(=O)N[C@@H](CC(C)C)C(=O)[C@]1(CO1)C)NC(=O)[C@H]([C@@H](C)CC)N(C)C(=O)C [epoxomicin]
Outline: as §1

[3] = compound: CCn1c(C(=O)N(C2CC2)C2CC2)cc2c3c(ncn3C)c(Nc3cc(C)n(C)n3)nc21
Outline: as §1

[4] = compound: CCn1cc(-c2ccnc3[nH]c(-c4cccc(CN(C)C)c4)cc23)c(-c2ccc(NC(=O)N(C)C)cc2)n1
Outline: as §1

[5] = compound: CN(C)CC(=O)Nc1ccc2[nH]c(=O)c3ccccc3c2c1
Outline: as §1

rosiglitazone = compound: CN(CCOC1=CC=C(C=C1)C[C@H]2C(=O)NC(=O)S2)C3=CC=CC=N3 (racemic) [rosiglitazone]
Outline: as §1

[6] = compound: CN1C2=C(C3=C1C(=O)N(N=C3)CC4=CC(=CC=C4)N)SC(=C2)S(=O)C
Outline: as §1

[7] = compound: CN1CCC(CNc2ccc3ncc(-c4cccc(OC(F)(F)F)c4)n3n2)CC1
Outline: as §1

saracatinib = compound: CN1CCN(CCOc2cc(OC3CCOCC3)c3c(Nc4c(Cl)ccc5c4OCO5)ncnc3c2)CC1 [saracatinib]
Outline: as §1

sotrastaurin = compound: CN1CCN(c2nc(C3=C(c4c[nH]c5ccccc45)C(=O)NC3=O)c3ccccc3n2)CC1 [sotrastaurin]
Outline: as §1

alvocidib = compound: CN1CC[C@H](c2c(O)cc(O)c3c(=O)cc(-c4ccccc4Cl)oc23)[C@H](O)C1 [alvocidib]
Outline: as §1

Tubastatin A = compound: CN1CCc2c(c3ccccc3n2Cc2ccc(C(=O)NO)cc2)C1 [Tubastatin A]
Outline: as §1

[8] = compound: CNC(=O)C1=CC=CC=C1NC2=NC(=NC=C2Cl)NC3=C(C=C(C=C3)N4CCOCC4)OC
Outline: as §1

defactinib = compound: CNC(=O)c1ccc(Nc2ncc(C(F)(F)F)c(NCc3nccnc3N(C)S(C)(=O)=O)n2)cc1 [defactinib]
Outline: as §1

rucaparib = compound: CNCc1ccc(-c2[nH]c3cc(F)cc4c3c2CCNC4=O)cc1 [rucaparib]
Outline: as §1

[9] = compound: CNc1nc(-c2ccc3c(N)n[nH]c3c2)cc(N2C[C@@H](C(=O)NC3CCCCC3)CC[C@H]2C)n1
Outline: as §1

encorafenib = compound: COC(=O)N[C@@H](C)CNc1nccc(-c2cn(C(C)C)nc2-c2cc(Cl)cc(NS(C)(=O)=O)c2F)n1 [encorafenib]
Outline: as §1

[10] = compound: COC(=O)[C@H](CCSC)NC(=O)C1=C(C=C(C=C1)NC[C@H](CS)N)C2=CC=CC=C2
Outline: as §1

UniProt Q9BRT3, sequence (Q9BRT3 whole entry, looked up): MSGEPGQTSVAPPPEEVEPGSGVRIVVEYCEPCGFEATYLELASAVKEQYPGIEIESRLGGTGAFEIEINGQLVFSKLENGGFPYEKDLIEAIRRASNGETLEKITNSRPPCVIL
UniProt P46734, sequence (P46734 whole entry, looked up): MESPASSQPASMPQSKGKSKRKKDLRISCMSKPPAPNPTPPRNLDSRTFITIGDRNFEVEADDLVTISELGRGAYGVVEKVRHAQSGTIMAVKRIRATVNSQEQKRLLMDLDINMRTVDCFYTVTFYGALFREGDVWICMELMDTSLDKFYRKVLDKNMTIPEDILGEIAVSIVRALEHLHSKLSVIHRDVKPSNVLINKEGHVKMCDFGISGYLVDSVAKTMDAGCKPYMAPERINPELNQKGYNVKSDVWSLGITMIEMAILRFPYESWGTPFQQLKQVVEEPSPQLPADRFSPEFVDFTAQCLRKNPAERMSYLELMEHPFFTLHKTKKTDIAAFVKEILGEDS
UniProt Q9H1H9, sequence (Q9H1H9 whole entry, looked up): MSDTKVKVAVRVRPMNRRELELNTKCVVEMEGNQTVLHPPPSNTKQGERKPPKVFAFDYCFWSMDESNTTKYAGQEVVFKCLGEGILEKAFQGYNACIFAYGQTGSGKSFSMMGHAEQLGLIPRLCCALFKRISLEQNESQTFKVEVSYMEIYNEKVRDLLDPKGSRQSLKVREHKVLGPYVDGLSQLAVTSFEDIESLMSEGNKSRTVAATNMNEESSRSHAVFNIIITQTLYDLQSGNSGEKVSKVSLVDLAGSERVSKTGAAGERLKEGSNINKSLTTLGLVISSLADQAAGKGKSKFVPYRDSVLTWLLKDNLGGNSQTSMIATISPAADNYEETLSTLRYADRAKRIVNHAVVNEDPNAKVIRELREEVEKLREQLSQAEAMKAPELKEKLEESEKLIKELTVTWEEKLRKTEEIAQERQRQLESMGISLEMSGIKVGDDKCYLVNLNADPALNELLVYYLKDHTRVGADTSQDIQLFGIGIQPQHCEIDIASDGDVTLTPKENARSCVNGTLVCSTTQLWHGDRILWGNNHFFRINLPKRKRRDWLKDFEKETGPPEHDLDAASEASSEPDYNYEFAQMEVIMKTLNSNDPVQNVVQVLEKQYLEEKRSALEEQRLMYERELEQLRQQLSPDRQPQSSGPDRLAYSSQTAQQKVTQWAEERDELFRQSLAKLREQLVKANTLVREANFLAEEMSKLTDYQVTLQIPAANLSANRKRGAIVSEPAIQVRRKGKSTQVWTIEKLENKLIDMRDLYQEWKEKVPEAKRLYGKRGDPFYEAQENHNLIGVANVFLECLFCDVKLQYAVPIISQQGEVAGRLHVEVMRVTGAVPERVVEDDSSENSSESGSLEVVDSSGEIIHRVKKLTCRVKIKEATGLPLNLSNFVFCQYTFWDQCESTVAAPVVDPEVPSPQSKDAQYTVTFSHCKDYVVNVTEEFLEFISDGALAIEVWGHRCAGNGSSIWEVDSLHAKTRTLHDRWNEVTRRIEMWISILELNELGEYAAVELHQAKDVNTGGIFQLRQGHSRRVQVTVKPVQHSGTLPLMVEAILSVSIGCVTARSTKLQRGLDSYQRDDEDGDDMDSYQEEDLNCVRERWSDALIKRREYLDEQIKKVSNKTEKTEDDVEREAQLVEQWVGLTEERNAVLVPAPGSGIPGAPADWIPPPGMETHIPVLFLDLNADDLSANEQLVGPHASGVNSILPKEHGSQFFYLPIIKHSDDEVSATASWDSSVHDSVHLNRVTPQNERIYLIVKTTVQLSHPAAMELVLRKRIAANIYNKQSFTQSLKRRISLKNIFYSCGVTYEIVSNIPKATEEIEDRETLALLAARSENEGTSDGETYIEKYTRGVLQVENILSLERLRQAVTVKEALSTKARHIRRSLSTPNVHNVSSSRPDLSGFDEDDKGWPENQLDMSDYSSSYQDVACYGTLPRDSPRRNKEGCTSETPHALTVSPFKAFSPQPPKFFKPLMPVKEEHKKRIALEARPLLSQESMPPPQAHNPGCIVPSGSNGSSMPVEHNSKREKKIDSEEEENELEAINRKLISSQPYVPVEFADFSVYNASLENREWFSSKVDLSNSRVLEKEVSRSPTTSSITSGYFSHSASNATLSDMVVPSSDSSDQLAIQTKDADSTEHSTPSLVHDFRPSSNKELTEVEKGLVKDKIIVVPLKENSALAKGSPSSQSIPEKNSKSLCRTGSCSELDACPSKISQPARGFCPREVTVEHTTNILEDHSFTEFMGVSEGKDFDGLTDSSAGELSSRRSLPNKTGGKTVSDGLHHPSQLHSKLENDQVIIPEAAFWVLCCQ
UniProt Q13257, sequence (Q13257 whole entry, looked up): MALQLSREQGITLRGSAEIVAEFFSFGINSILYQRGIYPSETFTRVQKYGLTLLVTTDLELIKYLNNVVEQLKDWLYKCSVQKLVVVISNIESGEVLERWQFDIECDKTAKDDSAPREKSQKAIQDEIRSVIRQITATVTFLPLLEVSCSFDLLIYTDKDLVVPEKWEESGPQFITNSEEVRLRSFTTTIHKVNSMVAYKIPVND
UniProt Q9H0C8, sequence (Q9H0C8 whole entry, looked up): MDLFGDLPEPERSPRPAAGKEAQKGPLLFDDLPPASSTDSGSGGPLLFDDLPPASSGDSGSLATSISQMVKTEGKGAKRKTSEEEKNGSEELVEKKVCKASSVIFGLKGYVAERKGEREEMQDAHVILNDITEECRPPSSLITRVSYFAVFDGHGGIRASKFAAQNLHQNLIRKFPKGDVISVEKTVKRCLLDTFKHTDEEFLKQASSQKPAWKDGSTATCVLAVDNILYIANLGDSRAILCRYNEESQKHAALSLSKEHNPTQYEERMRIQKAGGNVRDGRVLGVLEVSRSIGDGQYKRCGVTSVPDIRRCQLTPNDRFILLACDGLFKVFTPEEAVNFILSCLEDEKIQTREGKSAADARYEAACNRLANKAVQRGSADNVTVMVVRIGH
UniProt Q16644, sequence (Q16644 whole entry, looked up): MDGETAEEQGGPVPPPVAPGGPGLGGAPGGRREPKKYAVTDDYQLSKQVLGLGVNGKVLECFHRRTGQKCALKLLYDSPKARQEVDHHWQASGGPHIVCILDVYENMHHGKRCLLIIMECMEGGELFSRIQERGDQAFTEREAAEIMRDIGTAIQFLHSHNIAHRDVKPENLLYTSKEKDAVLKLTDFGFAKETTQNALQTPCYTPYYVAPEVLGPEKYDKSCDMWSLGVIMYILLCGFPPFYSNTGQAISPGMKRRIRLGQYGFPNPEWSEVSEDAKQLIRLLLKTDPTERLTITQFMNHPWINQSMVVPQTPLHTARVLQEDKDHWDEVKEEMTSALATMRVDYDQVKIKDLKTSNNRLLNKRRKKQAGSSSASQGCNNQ
UniProt O43318, sequence (O43318 whole entry, looked up): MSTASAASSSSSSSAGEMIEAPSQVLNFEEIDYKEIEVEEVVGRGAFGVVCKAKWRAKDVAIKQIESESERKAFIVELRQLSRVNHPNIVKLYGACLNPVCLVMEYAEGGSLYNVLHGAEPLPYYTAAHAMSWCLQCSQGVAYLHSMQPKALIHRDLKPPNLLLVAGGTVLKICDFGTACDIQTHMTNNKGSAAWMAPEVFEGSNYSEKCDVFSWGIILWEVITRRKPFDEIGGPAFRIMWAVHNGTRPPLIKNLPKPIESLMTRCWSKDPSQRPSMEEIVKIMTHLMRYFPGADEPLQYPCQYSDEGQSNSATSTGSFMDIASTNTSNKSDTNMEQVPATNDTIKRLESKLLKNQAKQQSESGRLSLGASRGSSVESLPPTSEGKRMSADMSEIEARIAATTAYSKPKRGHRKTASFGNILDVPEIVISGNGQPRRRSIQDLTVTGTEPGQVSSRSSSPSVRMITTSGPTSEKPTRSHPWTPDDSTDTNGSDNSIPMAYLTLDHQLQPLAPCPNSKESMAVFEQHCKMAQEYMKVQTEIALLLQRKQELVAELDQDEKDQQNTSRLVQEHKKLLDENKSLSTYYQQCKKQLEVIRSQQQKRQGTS
UniProt Q9NYL2, sequence (Q9NYL2 whole entry, looked up): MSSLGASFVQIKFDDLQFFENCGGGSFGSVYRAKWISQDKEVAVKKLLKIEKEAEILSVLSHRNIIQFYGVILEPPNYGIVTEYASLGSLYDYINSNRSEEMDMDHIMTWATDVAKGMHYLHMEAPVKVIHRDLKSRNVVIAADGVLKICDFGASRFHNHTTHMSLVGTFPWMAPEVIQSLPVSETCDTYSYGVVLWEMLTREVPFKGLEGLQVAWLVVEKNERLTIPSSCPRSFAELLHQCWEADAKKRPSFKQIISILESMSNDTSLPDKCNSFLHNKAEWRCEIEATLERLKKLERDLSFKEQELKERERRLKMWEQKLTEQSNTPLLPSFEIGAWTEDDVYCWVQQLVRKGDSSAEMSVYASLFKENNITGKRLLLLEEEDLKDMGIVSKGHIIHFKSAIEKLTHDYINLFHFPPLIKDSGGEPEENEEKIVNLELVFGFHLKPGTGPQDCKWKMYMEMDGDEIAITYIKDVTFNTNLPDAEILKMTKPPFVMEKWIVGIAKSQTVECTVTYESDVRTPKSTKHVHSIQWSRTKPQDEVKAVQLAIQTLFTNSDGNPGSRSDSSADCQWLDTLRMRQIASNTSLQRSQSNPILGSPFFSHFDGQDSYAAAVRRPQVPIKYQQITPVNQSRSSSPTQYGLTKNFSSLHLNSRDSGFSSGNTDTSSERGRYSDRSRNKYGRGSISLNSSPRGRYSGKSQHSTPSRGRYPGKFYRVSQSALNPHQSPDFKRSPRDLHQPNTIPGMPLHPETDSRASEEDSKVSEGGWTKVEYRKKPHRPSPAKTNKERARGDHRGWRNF

| Target | log2 fold change [1] | log2 fold change (volasertib) | log2 fold change [2] | log2 fold change (epoxomicin) | log2 fold change [3] | log2 fold change [4] | log2 fold change [5] | log2 fold change (rosiglitazone) | log2 fold change [6] | log2 fold change [7] | log2 fold change (saracatinib) | log2 fold change (sotrastaurin) | log2 fold change (alvocidib) | log2 fold change (Tubastatin A) | log2 fold change [8] | log2 fold change (defactinib) | log2 fold change (rucaparib) | log2 fold change [9] | log2 fold change (encorafenib) | log2 fold change [10] |
| --- | --- | --- | --- | --- | --- | --- | --- | --- | --- | --- | --- | --- | --- | --- | --- | --- | --- | --- | --- | --- |
| MAP3K7 (UniProt O43318) | -0.015 | -0.369 (active) | -0.008 | 0.018 | 0.032 | 0.043 | 0.046 | 0.079 | 0.079 | -0.093 | -0.07 | -0.146 | -0.072 | 0.054 | 0.023 | -0.023 | 0.099 | -0.035 | 0.1 | -0.011 |
| MAP3K20 (UniProt Q9NYL2) | 0.038 | -0.026 | 0.08 | 0.008 | 0.011 | -0.016 | -0.02 | 0.035 | 0.126 | -0.12 | -0.106 | 0.055 | 0.065 | 0.004 | 0.054 | -0.018 | 0.002 | 0.01 | 0.02 | -0.034 |
| MAPKAPK3 (UniProt Q16644) | -0.084 | 0.036 | 0.003 | 0.064 | 0.048 | 0.016 | -0.015 | 0.004 | -0.14 | -0.049 | 0.134 | -0.117 | 0.011 | -0.077 | 0.117 | -0.051 | -0.023 | 0.011 | 0.106 | -0.01 |
| MIEN1 (UniProt Q9BRT3) | 0.055 | -0.047 | -0.02 | 0.008 | 0.045 | 0.029 | 0.181 | -0.007 | 0.008 | 0.284 (active) | 0.049 | -0.067 | -0.141 | 0.069 | -0.002 | -0.067 | -0.032 | -0.019 | -0.051 | 0.129 |
| KIF13A (UniProt Q9H1H9) | 0.007 | -0.041 | -0.003 | 0.004 | -0.05 | -0.068 | -0.026 | 0.068 | -0.012 | 0.039 | 0.063 | 0.041 | -0.01 | 0.028 | 0.1 | -0.026 | 0.008 | -0.093 | -0.025 | 0.034 |
| MICU2 (UniProt Q8IYU8) | -0.135 | -0.118 | 0 | 0.067 | 0.005 | -0.046 | 0.007 | -0.017 | 0.097 | -0.309 (active) | 0 | -0.001 | 0.048 | 0.057 | -0.03 | -0.014 | 0.102 | -0.021 | 0.073 | -0.044 |
| KSR1 (UniProt Q8IVT5) | -0.11 | -0.182 | 0.179 | 0.047 | 0.002 | 0.178 | 0.009 | 0.058 | -0.05 | -0.878 (active) | -0.229 | -0.149 | -0.135 | 0.054 | -0.061 | -0.073 | -0.044 | 0.038 | 0.081 | 0.012 |
| MAGI1 (UniProt Q96QZ7) | 0.041 | 0.031 | 0.026 | -0.045 | 0.005 | 0.012 | -0.041 | 0.016 | 0.014 | -0.011 | -0.013 | -0.064 | -0.019 | -0.017 | 0.021 | -0.007 | 0.012 | 0.024 | 0.059 | -0.009 |
| ILKAP (UniProt Q9H0C8) | -0.135 | -0.343 (active) | 0.127 | 0.077 | -0.071 | -0.052 | 0.086 | 0.023 | -0.085 | -0.064 | -0.057 | -0.087 | -0.152 | 0.055 | -0.021 | -0.155 | 0.011 | 0.055 | 0.061 | -0.078 |
| MAP2K3 isoform 3 (UniProt P46734) | -0.041 | -0.17 | 0.09 | -0.035 | -0.017 | 0.039 | 0.038 | 0.018 | -0.054 | -0.121 | 0.024 | 0.017 | -0.029 | -0.045 | -0.025 | -0.063 | 0.058 | -0.061 | -0.02 | 0.003 |
| KIF2C (UniProt Q99661) | -0.037 | -0.357 (active) | 0.084 | 0.019 | -0.042 | -0.063 | 0.09 | 0.057 | 0.003 | -0.06 | 0.003 | -0.048 | -0.019 | 0.024 | -0.017 | -0.051 | 0.019 | 0.064 | 0.142 | -0.092 |
| MAD2L1 (UniProt Q13257) | -0.058 | -0.381 (active) | 0.016 | -0.045 | 0 | -0.038 | 0.002 | 0.052 | -0.081 | -0.166 | 0.037 | -0.056 | -0.109 | 0.01 | 0.05 | -0.112 | -0.058 | -0.046 | -0.007 | -0.04 |
| MARK3 (UniProt P27448) | -0.057 | -0.078 | 0.097 | 0.019 | -0.03 | -0.019 | 0.055 | 0.049 | 0.051 | -0.549 (active) | 0.024 | -0.434 (active) | -0.011 | 0.058 | -0.367 | -0.176 | -0.016 | -0.069 | 0.096 | 0.033 |
| KHDC4 (UniProt Q7Z7F0) | -0.063 | -0.236 (active) | 0.107 | 0.036 | -0.045 | -0.057 | 0.137 | 0.035 | 0.071 | -0.014 | -0.139 | 0.027 | -0.15 | 0.052 | 0.019 | -0.058 | -0.058 | 0.023 | 0.008 | -0.023 |
| ILF3 isoform 7 (UniProt Q12906) | 0.348 | 0.356 | -0.021 | -0.185 | -0.02 | 0.135 | -0.101 | -0.095 | 0.146 | 0.231 | 0.001 | 0.087 | 0.362 | -0.044 | 0.03 | 0.554 (active) | 0.202 | -0.003 | 0.032 | 0 |
